Measured values as given in PubChem BioAssay (NCATS).
Inconclusive results are not listed. Activity calls are given as the source filed them. Calls come from the whole dose curve; as a rule, active = well fitted inhibition curve with a large enough effect; inconclusive = small, poorly fitted or top-dose-only effect; inactive = flat fitted curve, though single readings scatter. Where a SMILES comes first, the peptide text is derived from it. [ ]: non-standard residue; d: D form. 2Abz = Nc1ccccc1C(=O)O

Columns and labels:
[1] = system: CRL-7250; experiment: Cytotoxic Profiling of Annotated Libraries Using Quantitative High-Throughput Screening (AID 1296008); details: Five cell lines viability, CellTiter-Glo ATP luminescence, 48-72 h; max response: stronger effect = lower value; for max response: % is set by controls: 0 for no effect and ±100 for the full control effect
How it was run: (§1)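 Cytotoxicity was measured as CellTiter-Glo ATP luminescence, read after 10 min at room temperature. Compound treatment of the cells lasted 48 or 72 hr at 37 degrees Celsius in a qHTS format.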

[2] = system: HEK293; experiment: as above; details: Five cell lines viability, CellTiter-Glo ATP luminescence, 48-72 h; max response: stronger effect = lower value
How it was run: as §1

[3] = system: HaCat; experiment: as above; details: Five cell lines viability, CellTiter-Glo ATP luminescence, 48-72 h; max response: stronger effect = lower value
How it was run: as §1

[4] = system: KB-3-1; experiment: as above; details: Five cell lines viability, CellTiter-Glo ATP luminescence, 48-72 h; max response: stronger effect = lower value
How it was run: as §1

[5] = system: NIH3T3; experiment: as above; details: Five cell lines viability, CellTiter-Glo ATP luminescence, 48-72 h; max response: stronger effect = lower value
How it was run: as §1

[6] = system: HACAT; experiment: qHTS assay to identify novel small-molecules to repurpose for Merkel cell carcinoma treatment (AID 1296009); details: MCC and control cell lines, CellTiter-Glo viability, 72 h; at 44.8 µM (top of the series) unless noted
How it was run: (§2)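 Cell viability measured by CellTiter-Glo following 72 hr compound treatment at 37 degree celsius, with NPC and MIPE libraries tested in 8- and 11-point concentration series.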

[7] = system: HEK293T; experiment: as above; details: MCC and control cell lines, CellTiter-Glo viability, 72 h; series mostly up to 44.8 µM
How it was run: as §2
Note: nearly all actives have a fitted effect of over 60% in size.

C[C@@H]1C(=O)O[C@H]2CC34[C@H]5C[C@@H](C(C)(C)C)C36[C@@H](OC(=O)[C@@H]6O)OC4(C(=O)O5)[C@]21O (some centres undefined)
inactive: max response [1] -2.58% | outcome [2] | outcome [3] | max response [4] 9.69% | max response [5] 4.14% | outcome [6] | Potency [7]

CNC(=O)Nc1ccc(OC)c(NC(=O)NC(=O)c2cc(F)c(F)cc2Cl)c1
inactive: max response [1] -5.98% | outcome [2] | outcome [3] | max response [4] 0.332% | outcome [5] | outcome [6] | Potency [7]

CC1CCC2C(C)(C)CC(C)(CO)C2(O)C1C(=O)O (centres undefined)
inactive: max response [1] 0.69% | outcome [2] | outcome [3] | max response [4] 9.23% | outcome [5] | outcome [6] | Potency [7]

CC1CC(=O)C2=C(O1)OC1(C)CCC3C(C)(C)C=CC(=O)C3(C)C1C2 (centres undefined)
inactive: max response [1] -3.54% | outcome [2] | outcome [3] | outcome [4] | outcome [5] | outcome [6] | Potency [7]

C=C1C(=O)OC2/C=C(\C)CC/C=C(\C(=O)O)CC/C=C(\C)CCC12 (centres undefined)
inactive: outcome [1] | outcome [2] | outcome [3] | max response [4] 5.52% | max response [5] 2.63% | outcome [6] | Potency [7]

C[C@H](NCc1ccc(OCc2ccccc2F)cc1)C(N)=O
inactive: outcome [1] | outcome [2] | outcome [3] | max response [4] -7.57% | max response [5] 1.69% | outcome [6] | Potency [7]

O=C(/C=C/c1ccc(O)cc1)OC[C@H]1O[C@@H](OC(=O)/C=C/c2ccccc2)[C@H](O)[C@@H](O)[C@@H]1O
inactive: outcome [1] | outcome [2] | outcome [3] | max response [4] -1.64% | outcome [5] | outcome [6] inactive [at 17.4 µM] | Potency [7]

CCC(C)C1NC(=O)C2CCCN2C(=O)C(C(C)C)NC(=O)c2ccccc2NC(=O)C(Cc2ccc(O)cc2)NC(=O)C(C)NC(=O)C(C(C)O)NC1=O (centres undefined) (cyclo([2Abz]VPITAY); configuration not given here)
inactive: max response [1] -3.19% | outcome [2] | outcome [3] | outcome [4] | outcome [5] | outcome [6] inactive [at 17.4 µM] | Potency [7]

CN1CC[C@@H](NC(=O)Nc2ccc(C#N)cc2)C[C@@H]1c1nc2ccccc2[nH]1
inactive: max response [1] -0.913% | outcome [2] | outcome [3] | max response [4] -8.77% | max response [5] 4.24% | outcome [6] | Potency [7]

CC1OC(OC2C(C)OC(OC3C(OC(=O)/C=C/c4ccc(O)cc4)C(CO)OC(OC4(COC(=O)/C=C/c5ccc(O)cc5)OC(CO)C(O)C4O)C3OC3OCC(O)(CO)C3O)C(O)C2O)C(O)C(O)C1O (centres undefined)
inactive: max response [1] -0.0903% | outcome [2] | outcome [3] | max response [4] 4.29% | outcome [5] | outcome [6] inactive [at 9.27 µM] | outcome [7] inactive [at 9.27 µM]

O=C1Nc2ccc(O)cc2O[C@H]1O[C@@H]1O[C@H](CO)[C@@H](O)[C@H](O)[C@H]1O
inactive: max response [1] -3.66% | outcome [2] | outcome [3] | outcome [4] | outcome [5] | outcome [6] | Potency [7]

FC(F)(F)c1cc(C(F)(F)F)c2ccc3nc(-c4nnco4)cn3c2n1
inactive: outcome [1] | outcome [2] | outcome [3] | max response [4] -10% | outcome [5] | outcome [6] | Potency [7]

C=C1CC2(C(=O)O)CC1CCC2C1(C)CCCC2(C)C(=O)OC(O)C21 (centres undefined)
inactive: max response [1] -12.2% | outcome [2] | outcome [3] | outcome [4] | max response [5] 0.0241% | outcome [6] | Potency [7]

COc1ccc(C(OC2OC(CO)C(O)C(O)C2O)C(C)O)cc1 (centres undefined)
inactive: max response [1] -9.11% | outcome [2] | outcome [3] | max response [4] 5.57% | outcome [5] | outcome [6] | Potency [7]

CC1OC(O[C@H]2[C@@H](O)C[C@@]3(C)C([C@H](O)C[C@]4(C)C3CC=C3C5CC(C)(C)CC[C@]5(C(=O)OC5OC(CO)C(O)C(O)C5OC5OCC(OC6OCC(OC7OCC(O)C(O)C7O)C(O)C6O)C(OC6OCC(O)(CO)C6O)C5O)CC[C@]34C)[C@]2(C)CO)C(O)C(O)C1O (some centres undefined)
inactive: outcome [1] | outcome [2] | outcome [3] | max response [4] 0.161% | outcome [5] | outcome [6] inactive [at 9.27 µM] | outcome [7] inactive [at 9.27 µM]

CC(=O)O[C@@H]1[C@H](O[C@@H]2OC[C@](O)(CO)[C@H]2O)[C@@H](O[C@@H]2O[C@@H](C)[C@H](O)[C@@H](O)[C@H]2O)[C@H](OC(=O)[C@]23CCC(C)(C)C[C@H]2C2=CCC4[C@@]5(C)C[C@H](O)[C@H](O[C@@H]6O[C@H](C(=O)O)[C@@H](O)[C@H](O)[C@H]6O)[C@@](C)(C(=O)O)C5CC[C@@]4(C)[C@]2(C)CC3)O[C@@H]1C (some centres undefined)
inactive: max response [1] -0.437% | outcome [2] | outcome [3] | outcome [4] | max response [5] 2.52% | outcome [6] inactive [at 9.27 µM] | outcome [7] inactive [at 9.27 µM]

C[C@@H]1CC[C@H]2C(C)(C)[C@H](O)[C@H](O)C[C@]2(C)[C@@]12Cc1c(O)cc3c(c1O2)CNC3=O
inactive: outcome [1] | outcome [2] | outcome [3] | outcome [4] | max response [5] 3.46% | outcome [6] | Potency [7]
